Experiment [1] in a line: Quantitative High-Throughput drug screen in 47 multiple myeloma cell lines against the NCATS MIPE library collection: JIM3_ECACC cell viability assay (AID 1918963; also: nearly all actives have a fitted effect of over 35% in size; also: potency is read from the fitted curve at half-maximal effect). The gist of the method: (§1)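 Steps: seed 500 cells per well; pin-transfer MIPE 4.0 library; incubate 48 h at 37C, 5% CO2, humidified; add CellTiter-Glo, 5 min room temperature; read luminescence.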
The nature of experiment [2]: Quantitative High-Throughput drug screen in 47 multiple myeloma cell lines against the NCATS MIPE library collection: JIM1_ECACC cell viability assay (AID 1918964; also: potency is read from the fitted curve at half-maximal effect). Put shortly:
(§2)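 Approved and investigational drugs from MIPE 4.0 were added by pin tool to 500 cells per well. After 48 hours at 37C, ATP-based CellTiter-Glo luminescence indicated remaining viability.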

Experiment [3] can be described thus: Quantitative High-Throughput drug screen in 47 multiple myeloma cell lines against the NCATS MIPE library collection: INA6_PLB cell viability assay (AID 1918965; also: nearly all actives have a fitted effect of over 55% in size; also: potency is read from the fitted curve at half-maximal effect). The gist of the method: (§3)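 CellTiter-Glo luminescence (ATP) after 48 h compound exposure, 37C/5% CO2; 500 cells/well; MIPE 4.0 approved/investigational drugs pinned in; DMSO = 100%, media only = 0% viability.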

Experiment [4] can be described thus: Quantitative High-Throughput drug screen in 47 multiple myeloma cell lines against the NCATS MIPE library collection: JJN3_DSMZ cell viability assay (AID 1918966; also: nearly all actives have a fitted effect of over 50% in size; also: potency is read from the fitted curve at half-maximal effect). Put shortly:
as §2

Experiment [5] is described as follows: Quantitative High-Throughput drug screen in 47 multiple myeloma cell lines against the NCATS MIPE library collection: Karpas25_ECACC cell viability assay (AID 1918968; also: nearly all actives have a fitted effect of over 35% in size; also: potency is read from the fitted curve at half-maximal effect). Put shortly:
as §2

A short description of experiment [6]: Quantitative High-Throughput drug screen in 47 multiple myeloma cell lines against the NCATS MIPE library collection: KMS27_JCRB cell viability assay (AID 1918970). Also: nearly all actives have a fitted effect of over 30% in size. Also: potency is read from the fitted curve at half-maximal effect. The following applies: KMS27 myeloma cells, CellTiter-Glo ATP viability, 48 h; viability (% of DMSO): at 45.8 µM (top of the series). The gist of the method: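 KMS27_JCRB myeloma cells, 500 per well, exposed 48 h at 37 C, 5% CO2 to MIPE 4.0 compounds. Viability from ATP by CellTiter-Glo luminescence, normalized to DMSO (100%) and medium-only (0%) wells.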
(In general: ATP-based viability assays read luminescence as a measure of living cells.)

A short description of experiment [7]: Quantitative High-Throughput drug screen in 47 multiple myeloma cell lines against the NCATS MIPE library collection: KMS12BM_JCRB cell viability assay (AID 1918971). Also: nearly all actives have a fitted effect of over 35% in size. Also: potency is read from the fitted curve at half-maximal effect. Put shortly:
(§4)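 We plated 500 myeloma cells per well, pinned in MIPE 4.0 compounds, and incubated for 48 hours at 37C. ATP was then quantified with CellTiter-Glo, with DMSO and media-only wells defining 100% and 0%.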

The nature of experiment [8]: Quantitative High-Throughput drug screen in 47 multiple myeloma cell lines against the NCATS MIPE library collection: KMS12PE_JCRB cell viability assay (AID 1918972). Also: nearly all actives have a fitted effect of over 30% in size. Also: potency is read from the fitted curve at half-maximal effect. Put shortly:
as §3

The nature of experiment [9]: Quantitative High-Throughput drug screen in 47 multiple myeloma cell lines against the NCATS MIPE library collection: KMS26_JCRB cell viability assay (AID 1918975). Also: nearly all actives have a fitted effect of over 45% in size. Also: potency is read from the fitted curve at half-maximal effect. The gist of the method:
as §4

A short description of experiment [10]: Quantitative High-Throughput drug screen in 47 multiple myeloma cell lines against the NCATS MIPE library collection: MOLP8_DSMZ cell viability assay (AID 1918977). Also: nearly all actives have a fitted effect of over 45% in size. Also: potency is read from the fitted curve at half-maximal effect. Put shortly: (§5)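 500 cells/well; MIPE 4.0 drugs pin-transferred; 48 h, 37C, 5% CO2. CellTiter-Glo, 5 min RT, luminescence. Controls: DMSO 100%, media 0%.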
A short description of experiment [11]: Quantitative High-Throughput drug screen in 47 multiple myeloma cell lines against the NCATS MIPE library collection: NCIH929_DSMZ cell viability assay (AID 1918978). Also: nearly all actives have a fitted effect of over 35% in size. Also: potency is read from the fitted curve at half-maximal effect. The gist of the method:
as §5

Experiment [12] is described as follows: Quantitative High-Throughput drug screen in 47 multiple myeloma cell lines against the NCATS MIPE library collection: OCIMY1_PLB cell viability assay (AID 1918979). Also: nearly all actives have a fitted effect of over 35% in size. Also: potency is read from the fitted curve at half-maximal effect. Put shortly: as §5
Experiment [13] in a line: Quantitative High-Throughput drug screen in 47 multiple myeloma cell lines against the NCATS MIPE library collection: MM1R_ATCC cell viability assay (AID 1918981). Also: nearly all actives have a fitted effect of over 35% in size. Also: potency is read from the fitted curve at half-maximal effect. Put shortly: as §5
Experiment [14] is described as follows: Quantitative High-Throughput drug screen in 47 multiple myeloma cell lines against the NCATS MIPE library collection: KHM11_PLB cell viability assay (AID 1918962). Also: nearly all actives have a fitted effect of over 35% in size. The gist of the method: as §1
The nature of experiment [15]: Quantitative High-Throughput drug screen in 47 multiple myeloma cell lines against the NCATS MIPE library collection: H1112_PLB cell viability assay (AID 1918967; also: nearly all actives have a fitted effect of over 30% in size; also: potency is read from the fitted curve at half-maximal effect). Put shortly:
as §2

A short description of experiment [16]: Quantitative High-Throughput drug screen in 47 multiple myeloma cell lines against the NCATS MIPE library collection: KMS20_JCRB cell viability assay (AID 1918973). Also: nearly all actives have a fitted effect of over 45% in size. Also: potency is read from the fitted curve at half-maximal effect. The gist of the method: as §2
A short description of experiment [17]: Quantitative High-Throughput drug screen in 47 multiple myeloma cell lines against the NCATS MIPE library collection: MMM1_PLB cell viability assay (AID 1918976). Put shortly: as §5
Experiment [18] is described as follows: Quantitative High-Throughput drug screen in 47 multiple myeloma cell lines against the NCATS MIPE library collection: MM1S_ATCC cell viability assay (AID 1918980). Also: nearly all actives have a fitted effect of over 45% in size. Also: potency is read from the fitted curve at half-maximal effect. The gist of the method: as §5
A short description of experiment [19]: Quantitative High-Throughput drug screen in 47 multiple myeloma cell lines against the NCATS MIPE library collection: KMS21BM_JCRB cell viability assay (AID 1918974). Conditions: ATP luminescence, 48 h; viability: at 45.8 µM (top of the series). Put shortly: as §2

Records with an inconclusive call do not appear. Active and inactive are the calls of the source. Calls follow the shape of the dose curve; as a rule, active = well fitted curve in the direction sought with a large enough effect; inconclusive = small, poorly fitted or top-dose-only effect, or another doubt; inactive = no such curve, though single readings can be large; an effect the other way counts as inactive or inconclusive.

Experimental findings from PubChem BioAssay (NCATS) are described below.

For `OC[C@@H](O)[C@@H](O)[C@H](O)[C@@H](O)CO`, the Potency entry in [1], in experiment [2], in experiment [3], in experiment [4], in experiment [5] and in experiment [6] was “inactive” in each case. Besides, the Potency result in experiment [7], in [8], in experiment [9], in experiment [10], in [11] and in [12] was “inactive” in each case. Also, in [13], the Potency entry is “inactive”.
Take `C[C@H](CCC(=O)O)[C@H]1CCC2C3C[C@H](O)[C@@H]4C[C@H](O)CC[C@]4(C)C3CC[C@@]21C` (some centres undefined): the Potency result in experiment [14], in experiment [2], in experiment [3], in [15], in [8] and in experiment [16] was “inactive” throughout. The Potency entry in [9], in [11], in experiment [12], in [18] and in experiment [13] was “inactive” throughout. Also, the Potency in [17] is 833 nM (active).
On to `COc1cc(C)c(Sc2cnc(NC(=O)c3ccc(CNC(C)C(C)(C)C)cc3)s2)cc1C(=O)N1CCN(C(C)=O)CC1` (centres undefined), for which the Potency in experiment [1] is 3720 nM (active); in [2], 1480 nM (active); in [3] it was 14800 nM (active); in experiment [4], 10500 nM (active); in [15], 5900 nM (active); in experiment [5] it was 4690 nM (active). Moreover, the Potency in experiment [7] is 16600 nM (active); in [8], 5260 nM (active); in [16] it was 3720 nM (active); in experiment [9] it was 16600 nM (active); in experiment [17], 7430 nM (active); in experiment [10], 8330 nM (active). The Potency was 3320 nM (active) in experiment [11], 14800 nM (active) in experiment [12], 4180 nM (active) in experiment [18] and 5900 nM (active) in [13].
In the case of `COc1cc([C@@H]2c3cc4c(cc3[C@@H](O[C@@H]3O[C@@H]5CO[C@@H](c6cccs6)O[C@@H]5[C@H](O)[C@@H]3O)[C@H]3COC(=O)[C@H]23)OCO4)cc(OC)c1O`, the Potency in experiment [1] is 833 nM (active); in [2], 209 nM (active); in [3] it was 46.9 nM (active); in experiment [4] it was 13200 nM (active); in [15], 590 nM (active); in experiment [5], 1870 nM (active). For the same molecule, the Potency in experiment [6] was 132 nM (active); in experiment [7] it was 1320 nM (active); in experiment [8] it was 1320 nM (active); in experiment [16], 418 nM (active); in experiment [9], 16600 nM (active); in experiment [11], 14800 nM (active). The figures for the Potency in experiment [12], in [18] and in experiment [13] were 8330 nM (active), 59 nM (active) and 74.3 nM (active), respectively.
Consider `CC(C)C[C@H](NC(=O)CNC(=O)c1cc(Cl)ccc1Cl)B1OC(=O)CC(CC(=O)O)(C(=O)O)O1` (some centres undefined), for which the Potency was 83.3 nM (active) in experiment [1]; 37.2 nM (active) in [2]; 33.2 nM (active) in experiment [3]; 74.3 nM (active) in [4]; 66.2 nM (active) in experiment [15]; 29.6 nM (active) in [5]. The Potency in experiment [6] is 83.3 nM (active); in experiment [7], 83.3 nM (active); in [8] it was 46.9 nM (active); in experiment [16] it was 166 nM (active); in experiment [9] it was 93.5 nM (active); in [17], 6620 nM (active). Also, the Potency in experiment [10] is 46.9 nM (active); in experiment [11], 33.2 nM (active); in experiment [12], 59 nM (active); in experiment [18], 41.8 nM (active); in experiment [13], 29.6 nM (active).
Consider `C=Cc1c(C)c2cc3nc(cc4[nH]c(cc5nc(cc1[nH]2)C(C)=C5CCC(=O)O)c(CCC(=O)OC)c4C)[C@@]1(C)C3=CC=C(C(=O)OC)[C@H]1C(=O)OC`, for which the Potency was 418 nM (active) in experiment [1]; 148 nM (active) in experiment [2]; 209 nM (active) in [3]; 29.6 nM (active) in [4]; 132 nM (active) in [5]; 132 nM (active) in experiment [6]. Further, the Potency was 187 nM (active) in experiment [7]; 187 nM (active) in experiment [8]; 148 nM (active) in experiment [16]; 743 nM (active) in [9]; 332 nM (active) in [17]; 2090 nM (active) in [10]. The Potency in experiment [11] is 83.3 nM (active); in experiment [18], 52.6 nM (active); in [13] it was 93.5 nM (active).
In the case of `Cc1cc(-c2nnc3n2CCCCC3)c(C)n1-c1ccccc1`, the Potency entry in experiment [1], in [3], in experiment [15], in experiment [5] and in experiment [11] was “inactive” in each case. Moreover, the Potency in experiment [8] is 20900 nM (active); in experiment [17] it was 14800 nM (active); in experiment [12], 1.2 nM (active).
In the case of `CC(C)(O)CC[C@@H](O)[C@](C)(O)[C@H]1CC[C@@]2(O)C3=CC(=O)[C@@H]4C[C@@H](O)[C@@H](O)C[C@]4(C)[C@@H]3CC[C@]12C`, the Potency result in [1], in experiment [2], in [4], in experiment [15], in experiment [5] and in [6] was “inactive” in each case. The Potency result in experiment [8], in experiment [16], in experiment [11] and in experiment [13] was “inactive” in each case.
For the molecule `NC(=O)c1ncn([C@@H]2O[C@H](CO)[C@@H](O)[C@@H]2O)c1O`, the Potency result in experiment [1], in experiment [3], in [15], in experiment [5], in [7] and in [8] was “inactive” throughout. Also, the Potency result in experiment [16], in experiment [10], in experiment [11], in [12] and in [13] was “inactive” throughout. Further, the Potency in experiment [17] was 2640 nM (active).
Take `Cc1cncc2cccc(S(=O)(=O)N3CCCN(C(=O)CN)C[C@@H]3C)c12`: the Potency result in [1], in [7], in [9], in experiment [10] and in [13] was “inactive” in each case. The Potency was 16600 nM (active) in experiment [3]; 20900 nM (active) in [15]; 418 nM (active) in experiment [6]; 16600 nM (active) in experiment [8]; 18700 nM (active) in experiment [11].
As to `CCCCOc1ccc(C(=O)Nc2ccc(F)cc2F)cc1`, the Potency result in [1], in [2], in experiment [15], in experiment [5], in experiment [6] and in experiment [11] was “inactive” in each case. In [19], the viability (commonly a read-out of living cells in per cent, often relative to untreated cells) was 103% (active).
Take `O=C(NC1CC1)c1cccc(-c2ccc3c(NC(=O)C4CC4)n[nH]c3c2)c1`: the Potency is 11800 nM (active) in [1]; 5260 nM (active) in [3]; 6620 nM (active) in experiment [15]; 8330 nM (active) in [7]; 2640 nM (active) in [9]; 16600 nM (active) in experiment [11]. Moreover, the figures for the Potency in [18] and in [13] were 332 nM (active) and 1480 nM (active), respectively. Also, the Potency result in [8] was “inactive”.
